The supplement of paper PMC8975748
Where a name gives a salt, the structure may show the parent alone.

Tested on: Saccharomyces cerevisiae BY4741 SeMeCo community
Assay: z-score of subpopulation abundance vs DMSO median, subpopulation auxotrophic for H; higher = larger share of this subpopulation than in DMSO controls
Details: 10 µM; 24 h; SM minimal medium; subpopulation (auxotrophy): H
Procedure: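 Fluorescent four-plasmid SeMeCo (self-establishing metabolically cooperating S. cerevisiae BY4741 community; plasmids pH-mRuby2, pL-mWasabi, pU-eCFP, pM-TagRFP657) was grown 24 h in minimal SM medium with each Selleck FDA-approved drug at 10 µM in 384-well plates. Cells were fixed and imaged by high-content confocal microscopy. For each auxotrophic subpopulation (and the prototroph), a z-score gives the deviation from the DMSO vehicle-control population median.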

Structure (SMILES)	z-score of subpopulation abundance
CN(C)C(=O)Oc1cccc([N+](C)(C)C)c1 [Neostigmine Bromide]	0.03
CC(NC(C)(C)C)C(=O)c1cccc(Cl)c1 (centres undefined) [Amfebutamone (Bupropion) HCl]	-0.63
O=[N+]([O-])C(Br)(CO)CO [Bronopol]	-0.52
CN1c2ccccc2C(NCCCCCCC(=O)O)c2ccc(Cl)cc2S1(=O)=O (centres undefined) [Tianeptine sodium]	-0.28
N#Cc1nn(-c2c(Cl)cc(C(F)(F)F)cc2Cl)c(N)c1[S+]([O-])C(F)(F)F (centres undefined) [Fipronil]	0.48
C[N+]1(C)[C@@H]2C[C@@H](OC(=O)[C@H](CO)c3ccccc3)C[C@H]1[C@@H]1O[C@@H]12 [Methscopolamine]	0.28
Oc1cccc2cccnc12 [8-Hydroxyquinoline]	0.93
CCOC(=O)Nc1ccc(NCc2ccc(F)cc2)cc1N [Retigabine 2HCl]	1.44
C[N+](C)(C)CCCCCCCCCC[N+](C)(C)C [Decamethonium Bromide]	0.07
CN(C)[C@@H]1C(=O)C(C(N)=O)=C(O)[C@@]2(O)C(=O)C3=C(O)c4c(O)cccc4[C@@](C)(O)[C@H]3C[C@@H]12 [Tetracycline HCl]	1.08
O=C(O[C@H]1C[N+]2(CCCOc3ccccc3)CCC1CC2)C(O)(c1cccs1)c1cccs1 [Aclidinium Bromide]	-0.92
CC[C@@]1(O)C(=O)OCc2c1cc1n(c2=O)Cc2cc3ccccc3nc2-1 [Camptothecin]	-1.03
C=C(C)[C@H]1Cc2c(ccc3c2O[C@@H]2COc4cc(OC)c(OC)cc4[C@@H]2C3=O)O1 [Rotenone (Barbasco)]	0.51
CC[C@H]1CN2CC[C@]3(C(=O)Nc4ccccc43)[C@@H]2C[C@@H]1/C(=C\OC)C(=O)OC [Rhynchophylline]	-0.08
COC(=O)C1=CCCN(C)C1 [Arecoline HBr]	0.32
COc1cc2c(cc1OC)C1CC(=O)C(CC(C)C)CN1CC2 (centres undefined) [Tetrabenazine (Xenazine)]	0.02
C#C[C@]1(O)C=C[C@H]2[C@@H]3CCC4=CC(=O)CC[C@@H]4[C@H]3CC[C@@]21CC [Gestodene]	0.25

Structure (SMILES)	z-score of subpopulation abundance
CCN(C)C(=O)Oc1cccc([C@H](C)N(C)C)c1 [Rivastigmine Tartrate]	-0.17
CCOC(=O)Nc1ccc(NCc2ccc(F)cc2)cc1N [Retigabine]	1.45
C=CN1CCCC1=O.II [Povidone iodine]	1.96
COc1ccc2c3c([nH]c2c1)C(C)=NCC3 [Harmaline]	2.23
COc1ccc(C(CN(C)C)C2(O)CCCCC2)cc1 (centres undefined) [Venlafaxine]	-1.33
Cc1cc(C(C#N)c2ccc(Cl)cc2)c(Cl)cc1NC(=O)c1cc(I)cc(I)c1O (centres undefined) [Closantel]	-0.23
Oc1cc(Cl)ccc1Oc1ccc(Cl)cc1Cl [Triclosan]	-1.93
COc1ccc2[nH]cc(CCN)c2c1 [5-Methoxytryptamine]	-0.85
CC[C@@H](C(N)=O)N1CCCC1=O [Levetiracetam]	-0.46
C=CC[C@]1(O)CC[C@H]2[C@@H]3CCC4=CC(=O)CCC4=C3C=C[C@@]21C [Altrenogest]	0.24
CN(C)[C@@H]1C(=O)C(C(N)=O)=C(O)[C@@]2(O)C(=O)C3=C(O)c4c(O)ccc(Cl)c4[C@@](C)(O)[C@H]3C[C@@H]12 [Chlortetracycline HCl]	0.94
C[N+]12CCC(CC1)C(OC(=O)C(O)(c1ccccc1)c1ccccc1)C2 (centres undefined) [Clidinium Bromide]	-0.48
CN1[C@@H]2CC[C@H]1C[C@@H](OC(=O)[C@H](CO)c1ccccc1)C2 [Hyoscyamine]	-0.74
CC1(C)SC2C(N)C(=O)N2C1C(=O)O (centres undefined) [6-Aminopenicillanic acid]	0.55
Cc1cc(O)ccc1Cl [Chlorocresol]	-0.85
C[CH2][Hg][S]c1ccccc1C(=O)[O-].[Na+] [Thimerosal]	7.64
CN1C(=O)COc2c(C(=O)NC3CN4CCC3CC4)cc(Cl)cc21 (centres undefined) [Azasetron HCl]	-0.91
